# Compounds without any hit were thinned out: in the full panel of roughly 83,000, 20% have a hit.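 Testing used 96-well plates and a 48-hour single-concentration exposure. Example: -40 means 40% of the starting cells died.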 Active and inactive are the calls of the source. Rule for the calls: active = growth percent below 10; inactive = the rest.
# Tested on: HCT-116 colon
# Assay: NCI-60 one-dose screen, 48 h (100 = growth as untreated, 0 = no growth, -100 = all killed)
# Details: 10 µM unless noted
row,Compound,growth
1,Nc1nc(SCc2cccc([N+](=O)[O-])c2)c2[nH]cnc2n1,101% (inactive)
2,N/C(=N\c1nc2ccccc2[nH]1)NC(=O)Cc1cccc2ccccc12,67.4% (inactive)
3,O=C1NC(=O)c2cc([N+](=O)[O-])cc3cccc1c23,107% (inactive)
4,COc1ccc(C2CC(c3cc(OC)c(OC)c(OC)c3)=NN2C(C)=O)cc1OCC(=O)Nc1nc2ccc(C(F)(F)F)cc2s1 (configuration not stated),30.5% (inactive)
5,O=C(N/N=C/c1ccc([N+](=O)[O-])cc1)c1ccc(Br)o1,99.4% (inactive)
6,O=C(NCc1ccccc1)C(Cl)Cl,108% (inactive)
7,COc1cc2c(c(OC)c1OC)-c1ccc(NNC(N)=S)c(=O)cc1[C@@H](NC(C)=O)CC2,2.28% (active)
8,CC(C)OC(=O)Nc1cc(F)c(F)cc1F,110% (inactive)
9,Nc1cc(C(=O)O)[nH]c(=S)n1,100% (inactive)
10,COc1ccc(OC)c(NC=O)c1,101% (inactive)
11,ClC1=C(Cl)C(Cl)=C(Cl)C1=Cc1ccccc1,-99% (active)
12,O=C(O)c1cc([N+](=O)[O-])ccc1Br,99.5% (inactive)
13,COC(=O)c1cc2c(=O)[nH]cc3c2c(n1)CCC3,106% (inactive)
14,CCN=C1C=CC(=C(c2ccc(N(CC)CC)cc2)c2ccc(N(CC)CC)cc2)c2ccccc21,-45.7% (active)
15,O=c1[nH]c(CN2CCN(c3cccc(Cl)c3)CC2)nc2cc(Cl)ccc12,92.4% (inactive)
16,c1ccc2c(c1)CN(CCCN1CCOCC1)C2,97.9% (inactive)
17,Nc1cc(NN=C(c2ccc(O)cc2)c2ccc(O)cc2)c([N+](=O)[O-])cc1[N+](=O)[O-],-61.8% (active)
18,O=c1cc(-c2ccccc2)oc2c(O)c(O)ccc12,39% (inactive)
19,COc1c(C(C)=O)c(OCCCCOc2c(C(C)=O)c(OC)c3ccoc3c2OC)c(OC)c2occc12,78% (inactive)

row,Compound,growth
1,CNc1cc(C(=O)O)nc(NC)n1,104% (inactive)
2,O=[N+]([O-])c1cc([N+](=O)[O-])c(NN=C(c2ccc(O)cc2)c2ccc(O)cc2)cc1Cl,-91.1% (active)
3,NC(=O)c1c(NC(=O)COC(=O)Cc2ccccc2F)sc2c1CCC2,114% (inactive)
4,CCCCOC(=O)c1c(C)[nH]c(/C=C2\N=C(c3ccc[nH]3)C=C2OC)c1C,-76.1% (active)
5,CC(C)[N+](C)(C)CC(O)COc1cccc2ccccc12 (configuration not stated),113% (inactive)
6,CCCCCCCCCCCCNC(=S)N/N=C/c1ccccc1O,62.2% (inactive)
7,COCc1nc2ccccc2[nH]1,99.9% (inactive)
8,CCCCCCCCCCCCCCNC(=O)Nc1ccc(Cl)c(Cl)c1,23.6% (inactive)
9,CCN(CC)CCSC(=O)C(O)(c1ccccc1)C1CCCC1 (configuration not stated),109% (inactive)
10,C=C1C(=O)O[C@H]2[C@H]1CC/C(COC(=O)NCc1ccc(Cn3c(=O)sn(-c4ccc(Cl)cc4)c3=O)cc1)=C\CC[C@@]1(C)O[C@@H]21,22.1% (inactive)
11,CCOC(=O)c1c[nH]c2cc(OCC3CC3)c(OCC3CC3)cc2c1=O,111% (inactive)
12,Cc1cc(NN=C(c2ccc(O)cc2)c2ccc(O)cc2)c([N+](=O)[O-])cc1[N+](=O)[O-],28.6% (inactive)
13,Nc1nnc(CSc2nnc3n(Cc4ccccc4)c(=O)c4c5c(sc4n23)CCCC5)s1,89.5% (inactive)
14,N#Cc1c(Cl)nc(SCC2CO2)nc1-c1ccccc1 (configuration not stated),88.8% (inactive)
15,O=C(C[n+]1ccn(CC(OCc2ccc(Cl)cc2Cl)c2ccc(Cl)cc2Cl)c1)c1ccc(F)cc1 (configuration not stated),-97.1% (active)
16,O=C(O)CSCc1nnc2n(Cc3ccccc3)c(=O)c3c4c(sc3n12)CCCC4,144% (inactive)
17,COc1ccc(OC)c([N+](=O)[O-])c1C(=O)CNC(C)=O,106% (inactive)
18,COc1ccc2c3ccnc(C(F)(F)F)c3n(CCCCN)c2c1,16.5% (inactive)

# — PubChem BioAssay (NCI)
